Experimental data taken from PubChem BioAssay (Tox21).
Inconclusive results are not listed. A call without a number means that no potency is given here. A number with no mark means an inactive call. Calls of active or inactive are those of the source. Calls follow the shape of the dose curve; as a rule, active = well fitted curve in the direction sought with a large enough effect in the repeat runs; inconclusive = weak or mixed curves; inactive = no such curve, though single readings can be large; an effect the other way counts as inactive or inconclusive.

Assays:
[1] = biological target: Cytochrome P450 2D6 (Homo sapiens) (UniProt P10635); experiment: Cytochrome P450 Family 2 Subfamily D Member 6 (CYP2D6) small molecule antagonists: luciferase reporter qHTS assay (AID 1671196); conditions: P450-Glo CYP2D6 enzyme assay, luciferin luminescence, 1 h; series mostly up to 115 µM; also: nearly all actives have a fitted effect of over 50% in size
Outline: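 Room-temperature luminescent CYP2D6 activity assay: compound preincubated 10 min with enzyme–substrate mix, NADPH-initiated reaction 1 h, detection reagent 20 min before reading.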

[2] = biological target: Cytochrome P450 2C9 (Homo sapiens) (UniProt P11712); experiment: Cytochrome P450 Family 2 Subfamily C Member 9 (CYP2C9) small molecule antagonists: luciferase reporter qHTS assay (AID 1671198); conditions: P450-Glo CYP2C9 enzyme assay, luciferin luminescence; series mostly up to 115 µM; also: nearly all actives have a fitted effect of over 50% in size
Outline: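 CYP2C9 activity was measured with a P450-Glo proluciferin substrate. Enzyme–substrate mix was held with compound for 10 min at room temperature, then NADPH regeneration solution was added for 1 h at 37C. Luciferin product was read as luminescence.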

[3] = biological target: Cytochrome P450 1A2 (Homo sapiens) (UniProt P05177); experiment: Cytochrome P450 Family 1 Subfamily A Member 2 (CYP1A2) small molecule antagonists: luciferase reporter qHTS assay (AID 1671199); conditions: P450-Glo CYP1A2 enzyme, luciferin luminescence, 1 h; series mostly up to 53 µM; also: nearly all actives have a fitted effect of over 50% in size
Outline: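 Room-temperature CYP1A2 reaction with proluciferin substrate: compounds added from DMSO, 10 min preincubation, NADPH regeneration for 1 h. Luciferin detection reagent then added; luminescence recorded as RLU.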

[4] = biological target: Voltage-gated inwardly rectifying potassium channel KCNH2 (Homo sapiens) (UniProt Q12809); experiment: Human Ether-a-go-go-Related Gene (hERG) channel small molecule antagonists: fluorescence cell-based qHTS assay (AID 1671200); conditions: hERG-U2OS cells, FluxOR thallium flux fluorescence; series mostly up to 76.8 µM; also: nearly all actives have a fitted effect of over 50% in size;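 as to activity change, negative = inhibition: hERG-expressing U2OS cells given a thallium stimulus after FluxOR II dye loading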
Outline: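 First, 1000 cells per well are seeded and cultured overnight at 37 C. Next, FluxOR II dye is loaded for 1 h at room temperature, protected from light. After 10 more minutes, stimulus is added and fluorescence is read.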

[5] = biological target: Cytochrome P450 3A4 (Homo sapiens) (UniProt P08684); experiment: Cytochrome P450 Family 3 Subfamily A Member 4 (CYP3A4) small molecule antagonists: luciferase reporter qHTS assay (AID 1671201); conditions: P450-Glo CYP3A4 enzyme, luciferin luminescence, 1 h; series mostly up to 115 µM; also: nearly all actives have a fitted effect of over 50% in size
Outline: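 Enzyme and proluciferin substrate are mixed with test chemicals for 10 min, then NADPH regeneration system drives turnover for 1 h at room temperature. A detection reagent halts the reaction; luminescence after 20 min gives relative activity.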

[6] = biological target: Cytochrome P450 2C19 (Homo sapiens) (UniProt P33261); experiment: Cytochrome P450 Family 2 Subfamily C Member 19 (CYP2C19) small molecule antagonists: luciferase reporter qHTS assay (AID 1671197); conditions: P450-Glo CYP2C19 enzyme, luciferin luminescence, 1 h; series mostly up to 115 µM; also: nearly all actives have a fitted effect of over 65% in size
Outline: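 First, compounds are pinned into enzyme-substrate mix and held 10 min at room temperature. Second, NADPH regeneration solution is added and plates incubate 1 h at 37C. Third, detection reagent is added and luminescence read after 20 min.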
Potency is read from the fitted curve at half-maximal effect.

Sequence of Voltage-gated inwardly rectifying potassium channel KCNH2 (Homo sapiens) (Q12809 whole entry, looked up): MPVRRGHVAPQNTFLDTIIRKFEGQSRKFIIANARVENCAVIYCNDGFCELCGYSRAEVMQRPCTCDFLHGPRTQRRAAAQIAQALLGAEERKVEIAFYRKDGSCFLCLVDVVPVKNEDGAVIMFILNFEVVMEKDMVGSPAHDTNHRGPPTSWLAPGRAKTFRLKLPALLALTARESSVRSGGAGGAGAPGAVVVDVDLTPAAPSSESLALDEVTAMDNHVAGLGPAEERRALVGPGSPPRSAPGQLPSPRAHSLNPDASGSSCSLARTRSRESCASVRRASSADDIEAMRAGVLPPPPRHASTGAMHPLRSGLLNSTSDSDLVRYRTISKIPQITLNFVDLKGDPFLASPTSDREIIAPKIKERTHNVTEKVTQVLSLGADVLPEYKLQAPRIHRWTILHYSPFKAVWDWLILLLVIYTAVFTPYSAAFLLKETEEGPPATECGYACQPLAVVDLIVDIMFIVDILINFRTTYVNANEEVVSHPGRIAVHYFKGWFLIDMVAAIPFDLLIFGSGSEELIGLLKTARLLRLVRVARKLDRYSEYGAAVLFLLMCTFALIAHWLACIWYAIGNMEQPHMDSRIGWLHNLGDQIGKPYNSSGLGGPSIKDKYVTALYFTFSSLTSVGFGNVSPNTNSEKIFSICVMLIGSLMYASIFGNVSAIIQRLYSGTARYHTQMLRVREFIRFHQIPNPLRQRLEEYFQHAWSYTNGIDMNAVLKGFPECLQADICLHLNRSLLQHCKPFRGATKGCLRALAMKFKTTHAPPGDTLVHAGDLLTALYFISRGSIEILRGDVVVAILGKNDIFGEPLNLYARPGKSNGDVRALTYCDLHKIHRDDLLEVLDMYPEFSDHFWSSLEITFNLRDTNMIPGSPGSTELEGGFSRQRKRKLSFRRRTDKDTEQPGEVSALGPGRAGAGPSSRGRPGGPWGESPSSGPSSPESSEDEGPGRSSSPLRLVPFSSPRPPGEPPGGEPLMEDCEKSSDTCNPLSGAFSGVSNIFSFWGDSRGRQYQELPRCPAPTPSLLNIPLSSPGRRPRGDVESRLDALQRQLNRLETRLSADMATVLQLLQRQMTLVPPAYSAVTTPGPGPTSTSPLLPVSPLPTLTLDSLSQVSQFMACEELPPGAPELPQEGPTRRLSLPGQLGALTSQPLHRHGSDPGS
Sequence of Cytochrome P450 1A2 (Homo sapiens) (P05177 whole entry, looked up): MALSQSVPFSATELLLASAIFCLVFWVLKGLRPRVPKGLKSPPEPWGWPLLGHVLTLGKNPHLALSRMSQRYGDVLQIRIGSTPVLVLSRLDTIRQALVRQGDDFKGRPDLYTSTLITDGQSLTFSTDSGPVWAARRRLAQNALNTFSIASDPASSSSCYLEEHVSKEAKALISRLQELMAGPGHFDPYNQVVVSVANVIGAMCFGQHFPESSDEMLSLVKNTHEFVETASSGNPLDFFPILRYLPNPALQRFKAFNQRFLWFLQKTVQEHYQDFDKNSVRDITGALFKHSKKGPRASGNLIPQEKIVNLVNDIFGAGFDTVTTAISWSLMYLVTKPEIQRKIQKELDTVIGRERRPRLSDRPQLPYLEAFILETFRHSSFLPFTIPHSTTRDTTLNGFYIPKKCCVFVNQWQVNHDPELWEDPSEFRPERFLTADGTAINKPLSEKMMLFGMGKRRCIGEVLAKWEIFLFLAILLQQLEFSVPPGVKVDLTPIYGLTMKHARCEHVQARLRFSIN
Sequence of Cytochrome P450 2C19 (Homo sapiens) (P33261 whole entry, looked up): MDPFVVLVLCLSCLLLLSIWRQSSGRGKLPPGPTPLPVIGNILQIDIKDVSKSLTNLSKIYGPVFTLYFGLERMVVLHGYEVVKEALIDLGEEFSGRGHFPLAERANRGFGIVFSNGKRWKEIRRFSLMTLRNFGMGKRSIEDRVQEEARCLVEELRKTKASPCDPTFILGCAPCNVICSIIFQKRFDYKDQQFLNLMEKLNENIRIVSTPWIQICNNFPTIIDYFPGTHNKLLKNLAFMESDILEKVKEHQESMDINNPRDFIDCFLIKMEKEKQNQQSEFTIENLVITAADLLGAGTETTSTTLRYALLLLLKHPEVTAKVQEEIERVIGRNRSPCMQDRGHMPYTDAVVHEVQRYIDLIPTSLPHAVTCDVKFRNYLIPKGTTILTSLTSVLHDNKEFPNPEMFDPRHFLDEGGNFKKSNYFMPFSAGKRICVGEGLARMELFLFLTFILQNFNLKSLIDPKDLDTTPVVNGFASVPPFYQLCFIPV
Sequence of Cytochrome P450 2D6 (Homo sapiens) (P10635 whole entry, looked up): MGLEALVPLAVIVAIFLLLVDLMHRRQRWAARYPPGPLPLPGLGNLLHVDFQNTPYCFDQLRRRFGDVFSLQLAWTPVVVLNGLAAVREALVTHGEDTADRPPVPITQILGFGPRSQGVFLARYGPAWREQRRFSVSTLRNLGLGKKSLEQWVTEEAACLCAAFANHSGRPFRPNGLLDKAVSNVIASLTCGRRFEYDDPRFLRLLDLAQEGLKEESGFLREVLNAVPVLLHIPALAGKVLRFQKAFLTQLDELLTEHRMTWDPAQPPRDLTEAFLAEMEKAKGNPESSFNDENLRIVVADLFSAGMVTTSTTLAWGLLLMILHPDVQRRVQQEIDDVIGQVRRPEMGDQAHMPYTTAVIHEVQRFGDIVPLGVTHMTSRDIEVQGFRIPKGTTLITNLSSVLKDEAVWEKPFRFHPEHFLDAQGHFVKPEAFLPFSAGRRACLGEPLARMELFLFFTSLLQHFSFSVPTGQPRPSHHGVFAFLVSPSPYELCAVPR
Sequence of Cytochrome P450 3A4 (Homo sapiens) (P08684 whole entry, looked up): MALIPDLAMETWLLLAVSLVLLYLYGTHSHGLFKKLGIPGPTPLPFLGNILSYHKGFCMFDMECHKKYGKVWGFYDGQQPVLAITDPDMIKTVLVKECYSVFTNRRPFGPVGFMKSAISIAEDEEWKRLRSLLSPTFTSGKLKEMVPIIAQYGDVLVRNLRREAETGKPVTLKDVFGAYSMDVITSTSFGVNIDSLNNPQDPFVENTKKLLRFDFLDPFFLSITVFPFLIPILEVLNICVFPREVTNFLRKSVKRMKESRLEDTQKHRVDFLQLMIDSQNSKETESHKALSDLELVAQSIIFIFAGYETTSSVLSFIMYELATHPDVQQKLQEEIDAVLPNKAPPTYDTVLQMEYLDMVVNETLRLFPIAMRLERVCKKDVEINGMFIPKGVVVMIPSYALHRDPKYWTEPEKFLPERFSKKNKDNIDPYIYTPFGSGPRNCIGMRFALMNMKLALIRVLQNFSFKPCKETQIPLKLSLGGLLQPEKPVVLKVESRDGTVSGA
Sequence of Cytochrome P450 2C9 (Homo sapiens) (P11712 whole entry, looked up): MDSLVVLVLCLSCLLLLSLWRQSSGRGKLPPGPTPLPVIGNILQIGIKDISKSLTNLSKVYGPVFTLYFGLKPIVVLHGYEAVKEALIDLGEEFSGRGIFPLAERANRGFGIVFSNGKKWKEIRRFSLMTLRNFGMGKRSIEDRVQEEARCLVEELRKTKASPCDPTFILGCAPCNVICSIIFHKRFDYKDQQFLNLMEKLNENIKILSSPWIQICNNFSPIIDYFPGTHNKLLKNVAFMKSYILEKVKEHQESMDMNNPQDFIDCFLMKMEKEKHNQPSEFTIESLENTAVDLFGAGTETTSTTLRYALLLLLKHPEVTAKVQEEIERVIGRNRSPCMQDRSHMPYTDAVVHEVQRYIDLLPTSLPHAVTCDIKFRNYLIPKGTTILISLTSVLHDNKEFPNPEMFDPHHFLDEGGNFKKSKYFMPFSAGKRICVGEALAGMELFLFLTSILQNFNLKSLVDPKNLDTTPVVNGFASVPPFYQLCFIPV

Nc1nc(F)nc2c1ncn2[C@@H]1O[C@H](CO)[C@@H](O)[C@@H]1O
Potency [1]: 34.7 µM (active)
Potency [2]: inactive
Potency [3]: inactive
Potency [4]: inactive
Potency [5]: inactive

CC(CCO)CCCC(C)(C)O (configuration not stated)
Potency [1]: inactive
Potency [2]: inactive
Potency [4]: inactive
Potency [5]: inactive

Nc1[nH]c(=O)ncc1F
Potency [1]: inactive
Potency [2]: inactive
Potency [3]: inactive
Potency [4]: inactive
Potency [5]: inactive

CCN1CCCC1CNC(=O)c1cc(S(N)(=O)=O)ccc1OC (configuration not stated)
Potency [1]: 20 µM (active)
Potency [6]: inactive
Potency [5]: inactive

Cn1cnc2c(=O)[nH]c(N)nc21
Potency [1]: inactive
Potency [2]: inactive
Potency [3]: 28.3 µM (active)
Potency [4]: inactive
Potency [5]: inactive

C1COCCO1
Potency [1]: inactive
Potency [6]: 36.4 µM (active)
Potency [4]: inactive
Potency [5]: inactive

O=C(O)/C=C/c1ccc(Cn2ccnc2)cc1
Potency [1]: inactive
Potency [2]: 17.4 µM (active)
Potency [3]: 24.5 µM (active)
Potency [4]: inactive

CC(C)(O)c1ccccc1
Potency [1]: inactive
Potency [6]: 68.1 µM (active)
Potency [4]: inactive
Potency [5]: inactive

Cc1ccc(Nc2ccc(O)c3c2C(=O)c2ccccc2C3=O)cc1
Potency [1]: inactive
Potency [6]: inactive
Potency [4]: inactive
Potency [5]: inactive

O=C(O)c1cccc(C(=O)O)n1
Potency [1]: inactive
Potency [2]: inactive
Potency [3]: inactive
Potency [4]: inactive
Potency [5]: inactive

CC(C)(C)CC(C)(C)N
Potency [1]: inactive
Potency [2]: inactive
Potency [3]: 30.8 µM (active)
Potency [4]: inactive
Potency [5]: inactive

O=C(O)c1ccccc1-c1ccc(C(F)(F)F)cc1
Potency [1]: inactive
Potency [6]: inactive
Potency [4]: inactive
Potency [5]: inactive

OCC(O)[C@@H](O)[C@H](O)[C@H](O)CO[C@H]1O[C@H](CO)[C@@H](O)[C@H](O)[C@H]1O (some centres not stated)
Potency [1]: inactive
Potency [6]: 19.9 µM (active)
Potency [5]: inactive

CCN(CC)S(=O)(=O)c1ccc(C(=O)O)cc1
Potency [1]: 38.9 µM (active)
Potency [3]: inactive
Potency [4]: inactive
Potency [5]: inactive

O=Cc1ccccc1[N+](=O)[O-]
Potency [1]: inactive
Potency [3]: 31.7 µM (active)
Potency [4]: inactive
Potency [5]: inactive

CC(C)(C)OC(=O)N1C[C@@H](F)C[C@H]1C(=O)O
Potency [1]: inactive
Potency [4]: inactive
Potency [5]: 36.8 µM (active)

C1=C\CC/C=C\CC/C=C\CC/1
Potency [1]: inactive
Potency [6]: inactive
Potency [4]: inactive
Potency [5]: inactive

CCn1c(=O)c2c(nc(/C=C/c3ccc(OC)c(OC)c3)n2C)n(CC)c1=O
Potency [1]: inactive
Potency [3]: inactive

CCCCC1CCCCC(=O)O1 (configuration not stated)
Potency [1]: inactive
Potency [2]: inactive
Potency [5]: inactive

CCc1cc(S(=O)(=O)O)c2cc(C(C)C)cccc1-2
Potency [1]: inactive
Potency [3]: inactive
Potency [4]: inactive
Potency [5]: inactive

NS(=O)(=O)c1cc2c(cc1Cl)NC(CSCc1ccccc1)=NS2(=O)=O
Potency [1]: 34.7 µM (active)
Potency [2]: 4.9 µM (active)
Potency [3]: inactive
Potency [4]: inactive

Cn1ccc2cc3c(cc21)CCN3C(=O)Nc1cccnc1
activity change, negative = inhibition [1]: -16.8% [at 23.6 µM]
Potency [3]: 0.0791 µM (active)
activity change, negative = inhibition [4]: 2.6% [at 15.8 µM]

NS(=O)(=O)c1cc(C2(O)NC(=O)c3ccccc32)ccc1Cl (configuration not stated)
Potency [1]: inactive
Potency [2]: inactive
Potency [4]: inactive

O=S(=O)(O)c1ccccc1O
Potency [1]: 25.2 µM (active)
Potency [2]: inactive
Potency [3]: inactive
Potency [4]: inactive
Potency [5]: inactive

CCCc1ccccc1O
Potency [1]: inactive
Potency [6]: inactive
Potency [4]: inactive
Potency [5]: inactive

c1ccc2cnncc2c1
Potency [1]: inactive
Potency [2]: inactive
Potency [3]: 14.2 µM (active)
Potency [4]: inactive
Potency [5]: inactive

C=C(C)C(=O)NCCC[N+](C)(C)C
Potency [1]: inactive
Potency [2]: inactive
Potency [4]: inactive
Potency [5]: inactive

COC(=O)[C@H]1[C@H]2C[C@@H]3c4[nH]c5cc(OC)ccc5c4CCN3C[C@H]2C[C@@H](OC(=O)COc2ccc(OC)cc2)[C@@H]1OC
Potency [1]: 17.4 µM (active)
Potency [2]: 27.5 µM (active)
Potency [4]: 0.601 µM (active)

COCCOC(=O)CC#N
Potency [1]: inactive
Potency [2]: inactive
Potency [3]: inactive
Potency [4]: inactive
Potency [5]: inactive

CC/C=C\C#N
Potency [1]: inactive
Potency [2]: inactive
Potency [3]: inactive
Potency [4]: inactive
Potency [5]: inactive

c1ccc(SCCSc2ccccc2)cc1
Potency [6]: 3.53 µM (active)
Potency [3]: 31.4 µM (active)
Potency [5]: inactive

CCOC(=O)Nc1ccc2c(c1)N(C(=O)CCN1CCOCC1)c1ccccc1S2
Potency [6]: 7.76 µM (active)
Potency [2]: 15.5 µM (active)
Potency [3]: inactive
Potency [4]: inactive

CN(C)C(=O)C(CCN1CCC(O)(c2ccc(Cl)cc2)CC1)(c1ccccc1)c1ccccc1
Potency [3]: inactive
Potency [5]: inactive

O=S(=O)(c1cccc2cnccc12)N1CCCNCC1
Potency [6]: inactive
Potency [3]: inactive
Potency [4]: inactive

O=C(O)c1ccccc1S
Potency [6]: inactive
Potency [3]: inactive
Potency [5]: inactive

CCCCCN(CCCCC)C(=O)C(CCC(=O)O)NC(=O)c1ccc(Cl)c(Cl)c1 (configuration not stated)
Potency [2]: 2.19 µM (active)
Potency [3]: inactive
Potency [4]: 9.52 µM (active)

C=CC(=O)N1CCOCC1
Potency [6]: 35.6 µM (active)
Potency [2]: inactive
Potency [4]: inactive
Potency [5]: inactive

c1ccc(CCCc2ccccn2)cc1
Potency [6]: 5.64 µM (active)
Potency [2]: 35.6 µM (active)
Potency [3]: 22.4 µM (active)
Potency [4]: inactive
Potency [5]: inactive

[O-][N+](=Nc1ccccc1)c1ccccc1
Potency [6]: 63.3 µM (active)
Potency [3]: 5.64 µM (active)
Potency [5]: inactive

CN(C)CCn1nnnc1SCC1=C(C(=O)O)N2C(=O)[C@@H](NC(=O)Cc3csc(N)n3)[C@H]2SC1
Potency [2]: inactive
Potency [3]: inactive
Potency [4]: inactive
Potency [5]: inactive

CCCCCCCCCCC1CO1 (configuration not stated)
Potency [6]: inactive
Potency [2]: inactive
Potency [3]: inactive
Potency [4]: inactive
Potency [5]: inactive

Cc1ccc(N)cc1[N+](=O)[O-]
Potency [6]: inactive
Potency [2]: 35.8 µM (active)
Potency [3]: 8.02 µM (active)
Potency [4]: inactive
Potency [5]: 40.2 µM (active)

C=CCSCC1Nc2cc(Cl)c(S(N)(=O)=O)cc2S(=O)(=O)N1 (configuration not stated)
Potency [6]: inactive

Cc1onc(-c2ccccc2)c1-c1ccc(S(N)(=O)=O)cc1
Potency [6]: 7.76 µM (active)
Potency [2]: 13.8 µM (active)
Potency [3]: inactive
Potency [4]: inactive
Potency [5]: inactive

CCCOCC(C)OCC(C)O (configuration not stated)
Potency [4]: inactive

CSc1nc(NC2CC2)nc(NC(C)(C)C)n1
Potency [6]: 20 µM (active)
Potency [2]: 35.6 µM (active)
Potency [3]: 2.52 µM (active)
Potency [5]: 39.9 µM (active)

CCOC(=O)[C@H](CCc1ccccc1)N[C@@H](C)C(=O)N1CCC[C@H]1C(=O)O
Potency [6]: inactive
Potency [3]: inactive
Potency [4]: inactive

CCOC(=O)Cn1c(=O)sc2cccc(Cl)c21
Potency [6]: 7.96 µM (active)
Potency [2]: 10 µM (active)
Potency [3]: 5.03 µM (active)
Potency [4]: inactive

CC(=O)O[C@H](CC(=O)[O-])C[N+](C)(C)C
Potency [4]: inactive

O=C(O)/C=C/c1ccc(/C=C/C(=O)O)cc1
Potency [6]: 8.74 µM (active)
Potency [2]: inactive
Potency [3]: inactive
Potency [4]: inactive
Potency [5]: inactive

CCCCCCCCCCCCI
Potency [1]: inactive
Potency [5]: inactive

CCC(C)(C)C1CCC(OC)CC1 (configuration not stated)
Potency [3]: inactive
Potency [4]: inactive
Potency [5]: inactive

NS(=O)(=O)c1cc2c(cc1C(F)(F)F)NC(Cc1ccccc1)NS2(=O)=O (configuration not stated)
Potency [3]: inactive

O=C1C(CCS(=O)c2ccccc2)C(=O)N(c2ccccc2)N1c1ccccc1 (configuration not stated)
Potency [2]: 30.9 µM (active)
Potency [3]: inactive

NC(=O)c1ncn([C@@H]2O[C@H](CO)[C@@H](O)[C@H]2O)c1O
Potency [6]: inactive
Potency [2]: inactive
Potency [3]: inactive
Potency [5]: inactive

COC(C(=O)O)c1ccccc1 (configuration not stated)
Potency [6]: inactive
Potency [2]: inactive
Potency [3]: inactive
Potency [4]: inactive
Potency [5]: inactive

COc1ccc(N=[N+]([O-])c2ccc(OC)cc2)cc1
Potency [6]: 19.8 µM (active)
Potency [3]: 7.03 µM (active)
Potency [4]: inactive
Potency [5]: inactive

N[C@@H](CS)C(=O)O
Potency [3]: inactive
Potency [4]: inactive
Potency [5]: inactive

CC(=O)NC(Cc1ccccc1)C(=O)O (configuration not stated)
Potency [6]: inactive
Potency [2]: inactive
Potency [3]: inactive
Potency [5]: inactive

CC(C)CCCCCCN
Potency [6]: inactive
Potency [2]: inactive
Potency [3]: inactive
Potency [4]: inactive
Potency [5]: inactive

CC(=O)CCc1ccc(O)cc1
Potency [6]: 20 µM (active)
Potency [2]: inactive
Potency [3]: inactive
Potency [4]: inactive
Potency [5]: inactive

Cc1ccccc1Br
Potency [6]: 79.1 µM (active)
Potency [5]: inactive

NCCNC(=O)c1ccc(Cl)cn1
Potency [6]: inactive
Potency [2]: inactive
Potency [5]: inactive

CCCCc1ccc(N)cc1
Potency [6]: 39.9 µM (active)
Potency [2]: 44.8 µM (active)
Potency [3]: 35.6 µM (active)

Oc1ccc2c(c1)OC[C@@H](N1CCC(O)(c3ccc(F)cc3)CC1)[C@H]2O
Potency [6]: 3.89 µM (active)
Potency [2]: 13.8 µM (active)
Potency [3]: 7.76 µM (active)
Potency [5]: inactive

CO
Potency [4]: inactive

N#CC1(O)CCCCC1
Potency [6]: 40.2 µM (active)
Potency [4]: inactive
Potency [5]: inactive

CC(=O)OC(C)(C)C
Potency [6]: inactive
Potency [2]: inactive
Potency [3]: inactive
Potency [4]: inactive
Potency [5]: inactive
